In PubChem BioAssay (NCI):
Compounds without any hit were thinned out: in the full panel of roughly 83,000, 20% have a hit.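 Step 1: grow cells in 96-well plates. Step 2: add test compound at a single concentration. Step 3: incubate 48 h. Step 4: record percent growth.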 Unmarked numbers belong to inactive results. Calls of active or inactive are those of the source. Rule for the calls: active = growth percent below 10; inactive = the rest.

Columns and labels:
Assay in all cases: NCI-60 one-dose screen, 48 h (100 = growth as untreated, 0 = no growth, -100 = all killed)
Conditions in all cases: 10 µM unless noted
DU-145 prostate = test system: DU-145 prostate
K-562 leukemia = test system: K-562 leukemia
MALME-3M melanoma = test system: MALME-3M melanoma
MDA-MB-231 breast = test system: MDA-MB-231 breast
SF-268 CNS = test system: SF-268 CNS
SF-295 CNS = test system: SF-295 CNS
SF-539 CNS = test system: SF-539 CNS
UACC-257 melanoma = test system: UACC-257 melanoma
M14 melanoma = test system: M14 melanoma
RXF 393 renal = test system: RXF 393 renal

| SMILES | growth (DU-145 prostate) | growth (K-562 leukemia) | growth (MALME-3M melanoma) | growth (MDA-MB-231 breast) | growth (SF-268 CNS) | growth (SF-295 CNS) | growth (SF-539 CNS) | growth (UACC-257 melanoma) | growth (M14 melanoma) | growth (RXF 393 renal) |
| --- | --- | --- | --- | --- | --- | --- | --- | --- | --- | --- |
| CCCCCCn1c(O)c(N=Nc2nc(-c3cc4ccccc4oc3=O)cs2)c2ccccc21 | 10.1% | 29.8% | -72.1% (active) | -65.6% (active) | 11% | 47.8% | 56.1% | 46.3% | -4.72% (active) |  |
| N/C(=N\c1nc2ccccc2s1)NC(=O)NCCCCCCO | 56.7% | 23.4% | 54% |  | 61.6% | 21.4% | 64.8% | 29.2% | 67.3% | 43.6% |
| CCN(CC)C(=O)N/C(N)=N/c1nc2ccccc2s1 | 48.8% | 30.3% | 56.8% |  | 72.6% | 32.5% | 69.7% | 40.5% | 71.9% | 58.5% |
| N#Cc1c(-c2ccccc2Cl)cc(-c2c[nH]c3ccccc23)[nH]c1=O | 66% | 20% | 57.2% |  | 80% | 75.8% | 52.2% | 82.3% | 64.1% | 48.7% |
| CC(C)c1ccc2c(N)c(C(=O)Nc3ccc(C(F)(F)F)cn3)sc2n1 | 63.8% | 33.1% | 63% |  | 91.8% | 34.3% | 88% | 60% | 50.5% | 74.5% |
| O=c1[nH]n(C(=S)N/N=C/c2ccccc2Cl)c(=O)c2ccccc12 | 15.1% | 4.54% (active) | 28.3% |  | 28.5% | 15.9% | -20.2% (active) | 37.2% | -41.9% (active) | -57.7% (active) |
| CC(=O)Oc1ccccc1C(=O)[Se]C(=NC1CCCCC1)NC1CCCCC1 | -80% (active) | 3.88% (active) | -91.8% (active) |  | 8.57% (active) | -78.9% (active) | -98.7% (active) | -89.9% (active) | -73.7% (active) | -99.7% (active) |
| O=C(N/N=C/c1ccc(-c2ccc(O)cc2)o1)c1[nH]c2ccc(Br)cc2c1-c1ccccc1 | 0.567% (active) | 1.64% (active) | -26.8% (active) |  | 12.7% | -68.7% (active) | -59.2% (active) | 27.4% | 18.1% | -10% (active) |
| CC(=O)Oc1ccccc1C(=O)[Se]CC(=O)Nc1cccc(C(F)(F)F)c1 | 8.88% (active) | 18.6% | -92.8% (active) |  | 2.38% (active) | -76.8% (active) | -90.1% (active) | -24.2% (active) | -37.4% (active) | -25.5% (active) |
| Cc1ncsc1-c1ccc(CNC(=O)[C@@H]2C[C@@H](O)CN2C(=O)[C@@H](NC(=O)C2(F)CC2)C(C)(C)C)c(OCCOCCOCCOCCOc2nc(Nc3cc(S(C)(=O)=O)ccc3N[C@@H](c3cccc4c3OC(F)(F)O4)c3ncccc3Cl)nc(N3CCNCC3)n2)c1 | 69% | 23.1% | 41.4% |  | 65.7% | 101% | 70.1% | 94.4% | 97.5% | 65.3% |
| C(=C\c1cc(/C=C/c2ccccc2)c2ccccc2n1)/c1ccccc1 | 101% | 43.2% | 90.5% |  | 102% | 109% | 74.3% | 98.5% | 51.4% | 111% |
| Cn1nc(C(F)(F)F)cc1-c1cc(Cl)c(COc2ccc(Cl)cc2)c(-c2ccc(Cl)c(C(F)(F)F)c2)c1O | 8.66% (active) | 1.2% (active) | -52.4% (active) |  | -0.375% (active) | -70.8% (active) | -77.9% (active) | -31.4% (active) | -67% (active) | -47.7% (active) |
| Cc1ccc(/C=C/c2n(Cc3ccc4ccccc4c3)c3ccccc3[n+]2Cc2ccc3ccccc3c2)cc1 | -90.1% (active) | -25.6% (active) | -90.2% (active) | -47.3% (active) | -65.1% (active) | -98.5% (active) | -96.5% (active) | -71.5% (active) | -74.1% (active) |  |
| COc1cc(-c2ccc(/C=N/NC(=O)c3[nH]c4ccc(Br)cc4c3-c3ccccc3)s2)cc(OC)c1OC | 86.4% | 89.6% | 86.7% |  | 67.8% | 49.6% | 6.55% (active) | 100% | 82.5% | 82.4% |
| C=C1CC[C@@H]2[C@]3(C)COC(c4cn[nH]c4-c4ccc(OC)cc4)O[C@@H]3CC[C@@]2(C)[C@@H]1C/C=C1/C(=O)OCC1O (stereo partly specified) | -27.2% (active) | -31.2% (active) | -62.1% (active) |  | 3.8% (active) | -41.9% (active) | -87.2% (active) | -24.6% (active) | -50.9% (active) | -58.5% (active) |
| O=c1cc(-c2ccccc2)oc2cc(OCCCC[P+](c3ccccc3)(c3ccccc3)c3ccccc3)cc(O)c12 | -94.8% (active) | -24.1% (active) | -88% (active) | -32.2% (active) | -59% (active) | -96.1% (active) | -95.7% (active) | -91% (active) | -70.1% (active) |  |
| C=C1CCC2C3(C)COC(c4cc(F)cc(F)c4)OC3CCC2(C)C1CC(O)C1=CCOC1=O (stereo unspecified) | 72.9% | 24.6% | 88.6% | 63.2% | 97.3% | 77.9% | 79.6% | 73.7% | 58.7% | 56.4% |
| CC1=C(C(=O)OCc2ccccc2)C(c2ccc(-n3cncn3)cc2)n2c(nc3ccccc32)N1 (stereo unspecified) | 67.7% | 14.3% | 50.9% |  | 71.5% | 19.9% | 38.3% | 51.5% | 50.5% | 52.2% |
| N#Cc1c(-c2ccccc2Cl)cc(-c2ccc3ccccc3c2)[nH]c1=O | 49% | 62% | 12.9% |  | 22.5% | 1.62% (active) | 16.5% | 70.3% | 25.1% | -6.69% (active) |
| Cc1c(C(=O)NNC(=O)c2ccc(Cl)cc2)nnn1-c1ccc(Cl)cc1 | 108% | 86.3% | 86.9% |  | 105% | 82.7% | 99.6% | 94.1% | 93.6% | 92.7% |
| O=c1oc2ccccc2cc1-c1csc(N=Nc2c(O)[nH]c3ccc(Cl)cc23)n1 | 98% | 104% | 96.2% | 113% | 82.1% | 87.9% | 94.2% | 104% | 109% |  |
| CCCCn1c(O)c(N=Nc2nc(-c3cc4ccccc4oc3=O)cs2)c2cc(Br)ccc21 | 108% | 105% | 105% | 106% | 97% | 105% | 103% | 103% | 112% |  |
| O=C(O)c1cccc(-c2ccc(/C=N/NC(=O)c3[nH]c4ccc(Br)cc4c3-c3ccccc3)s2)c1 | 55.6% | 19.8% | 57.9% |  | 39% | 15.6% | 16.1% | 85.5% | 47.9% | -2.3% (active) |
| CC1(C)CC[C@]2(C(=O)Nc3ccccc3)CC[C@]3(C)C(=CCC4[C@@]5(C)C[C@@H](O)[C@H](O)[C@@](C)(CO)C5CC[C@]43C)C2C1 (stereo partly specified) | 76.8% | 33.3% | 73.9% | 53.5% | 61.2% | 50.4% | 63% | 65.6% | 56.1% | 17.6% |
| CC1=C(C(=O)c2ccccc2)C(c2cccc3ccccc23)n2c(nc3ccccc32)N1 (stereo unspecified) | 67.3% | 39.3% | 57.4% |  | 60.1% | 76.9% | 1.2% (active) | 84% | 73.5% | 76.4% |
| O=C(/C=C/c1cccc(OCc2ccccc2)c1)c1nc2ccccc2[nH]1 | 55.9% | -8.72% (active) | 90.9% |  | 62.3% | 69.9% | -56.5% (active) | 70.1% | 1.55% (active) | 20.4% |
| Cc1cccc(Nc2nc3ccccc3nc2/C=C/c2ccc(F)cc2)c1 | 101% | 86.5% | 109% | 97.1% | 91% | 107% | 102% | 94.5% | 93.3% | 98% |
